Laboratory results: PubChem BioAssay (NCI)
Compounds without any hit were thinned out: in the full panel of roughly 79,000, 15% have a hit. Activity calls are given as the source filed them. No stated cut-off is given here; in the data, active means growth inhibition above about 70%; inactive means the rest.

Key:
[1] = NCI Yeast Anticancer Drug Screen. Data for the rad50 strain (AID 155);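 further: 0% = growth of vehicle-only cultures of the same strain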; settings: S. cerevisiae rad50 strain growth inhibition; at 50.0 µM; hits give high values
Procedure, shortened: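 DNA repair mutant yeast, compound exposure, growth read-out; inhibition is taken relative to vehicle.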

[2] = NCI Yeast Anticancer Drug Screen. Data for the mec2-1 strain (AID 157); settings: S. cerevisiae mec2-1 strain, at 50.0 µM, hits give high values
Procedure, shortened: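 Yeast mec2-1 mutant treated with compound. Readout: growth inhibition vs vehicle controls.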

[3] = NCI Yeast Anticancer Drug Screen. Data for the sgs1 mgt1 strain (AID 161);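 further: 0% = growth of cultures given vehicle only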; settings: S. cerevisiae sgs1 mgt1 strain, at 50.0 µM, hits give high values
Procedure, shortened: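 Read-out: growth inhibition vs vehicle controls. Cells: mutant yeast strain deficient in DNA damage repair.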

[4] = NCI Yeast Anticancer Drug Screen. Data for the cln2 rad14 strain (AID 165);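 further: 0% = growth equal to vehicle treated cultures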; settings: S. cerevisiae cln2 rad14 strain, at 50.0 µM, hits give high values
Procedure, shortened: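 cln2 rad14 yeast strain; compound exposure; growth inhibition read vs vehicle controls.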

[5] = NCI Yeast Anticancer Drug Screen. Data for the bub3 strain (AID 167); settings: S. cerevisiae bub3 mutant strain, at 50.0 µM, hits give high values
Procedure, shortened: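 In this screen, a yeast mutant lacking normal mitotic checkpoint function is challenged with compound. Relative growth versus vehicle gives the inhibition value.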

[6] = NCI Yeast Anticancer Drug Screen. Data for the mlh1 rad18 strain (AID 175); settings: S. cerevisiae mlh1 rad18 strain growth inhibition; at 50.0 µM; hits give high values
Procedure, shortened: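 Yeast w/ defined DNA-repair lesions; compound exposure; growth vs vehicle controls → % inhibition.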

Measured: growth inhibition

COc1nc(NC2OC(CO)C(O)C(O)C2O)c(/C=N/O)c(=O)n1C (stereo unspecified)
inactive: [1] 4.55% | [2] 2.25% | [3] -6.35% | [4] 6.8% | [5] 7.85% | [6] 4.45%

Nc1cc(OCc2ccccc2)ncn1
inactive: [1] 10.6% | [2] 11% | [3] 3.75% | [4] -11.6% | [5] -1.05% | [6] 20.9%

N#C/C(=C\c1ccco1)C(=O)c1ccco1
inactive: [1] 19.4% | [2] 15.1% | [3] 28.2% | [4] 13.8% | [5] 38.7% | [6] 34.6%

CCOC(=O)c1c2ccc(/C=C/c3ccccn3)ccc-2c(C(=O)OCC)c1N
inactive: [1] 15.2% | [2] -4.75% | [3] -1% | [4] 13% | [5] 0.9% | [6] -3.1%

COC1/C=C\OC2(C)Oc3c(C)c(O)c4c(O)c(c(CN(C)C)c(O)c4c3C2=O)NC(=O)/C(C)=C\C=C/C(C)C(O)C(C)C(O)C(C)C(OC(C)=O)C1C (stereo unspecified)
inactive: [1] 50.5% | [2] -3.1% | [3] -16.7% | [4] 28.2% | [5] -29.9% | [6] -6.45%

Cn1c2ccccc2c2nnc(N/N=C/c3cccnc3)nc21
inactive: [1] -39.1% | [2] -36.5% | [3] -17.4% | [4] -44.6% | [5] -5.05% | [6] -5.7%

COc1ccc(CCn2nnc3ccccc3c2=O)cc1OC
inactive: [1] -4.1% | [2] -33.1% | [3] -10.1% | [4] 16.6% | [5] -28.4% | [6] -11.5%

C=CCC1(C(=O)OC)CCC/C(=N\O)C1 (stereo unspecified)
inactive: [1] 7.5% | [2] -17.8% | [3] -19.4% | [4] 4.1% | [5] -26.9% | [6] -3.45%

CCCC[n+]1cccc(C(=O)c2ccccc2)c1
inactive: [1] 15.7% | [2] -6.6% | [3] 0.7% | [4] 2.75% | [5] 2.35% | [6] 8.85%

COc1cc(CC(=O)O)c(Br)cc1C
inactive: [1] 5.95% | [2] 20.9% | [3] 4.15% | [4] 0.05% | [5] -0.85% | [6] -2.65%

CN(C(=O)C12C3C4C1C1C2C3C41C(=O)N(C)C(C)(C)C)C(C)(C)C (stereo unspecified)
inactive: [1] 13.9% | [2] 11.5% | [3] -7.4% | [4] 9.45% | [5] 23.4% | [6] -2.4%

Cc1cc(C2(c3cc(C)c(O)c4ncccc34)OC(=O)c3ccccc32)c2cccnc2c1O
active: [1] 84.6% | [2] 85.5% | [6] 87.5%
inactive: [3] 50.6% | [4] 44% | [5] 66%

CCOC(=O)C(NC(=O)c1ccccc1)(C(=O)OCC)c1ccccn1
inactive: [1] 8.55% | [2] -13.5% | [3] 9.65% | [4] 18.8% | [5] 9.6% | [6] 22.6%

CCCCCc1c(C)[nH]n(C(N)=NCCSCc2nc[nH]c2C)c1=O
inactive: [1] 31.5% | [2] -0.8% | [3] 35% | [4] 22.4% | [5] -22.5% | [6] 25.2%

Cc1cccc(C)c1NC(=O)N(Cc1ccccc1)Cc1ccccc1
inactive: [1] 1.65% | [2] 15.2% | [3] 20.6% | [4] -2% | [5] 36.7% | [6] 30.6%

CCCCCCCCCCCCCCC(O)CO (stereo unspecified)
inactive: [1] -11.3% | [2] -12.7% | [3] -4.45% | [4] -102% | [5] -27.1% | [6] -20.9%

Nc1ccn[nH]1
inactive: [1] 5.1% | [2] -0.05% | [3] 0.8% | [4] -2.25% | [5] 18.1% | [6] 1.35%

O=C1c2ccccc2C(=O)N1CC(O)CCl (stereo unspecified)
inactive: [1] -21.3% | [2] -30.4% | [3] -0.45% | [4] 12% | [5] -14.5% | [6] -26.5%

C/C(=N\NC(N)=O)c1cc2cc([N+](=O)[O-])ccc2oc1=O
inactive: [1] -2.2% | [2] 23.6% | [3] 16.1% | [4] -7.85% | [5] -12.6% | [6] 8.5%

CCOC(=O)c1ccccc1O
inactive: [1] -17.8% | [2] -5.8% | [3] -8.6% | [4] -38.4% | [5] -12.4% | [6] 9.5%

CC(=O)Nc1ccc(C(O)/C(=N/N)c2nc3ccc(Cl)cc3[nH]c2=O)cc1 (stereo unspecified)
inactive: [1] 9.15% | [2] -8.9% | [3] -6% | [4] -1.1% | [5] 5.55% | [6] -26.9%

O=c1cnc(=O)[nH][nH]1
inactive: [1] -12.4% | [2] -17.2% | [3] -7% | [4] -18.1% | [5] 5.7% | [6] -5.4%

C=C(Br)C[N+](CC)(CC)CC
inactive: [1] -14.3% | [2] -3.3% | [3] -9.4% | [4] 15.8% | [5] -8.85% | [6] -9.25%

Nc1cc(S(=O)(=O)O)cc2ccc(S(=O)(=O)O)cc12
inactive: [1] -4.15% | [2] 6.75% | [3] -14.6% | [4] -4.35% | [5] -5.65% | [6] 3.95%

O=C(c1ccccc1)C1C=CC=CN1Cc1ccccc1S(=O)(=O)O (stereo unspecified)
inactive: [1] 13.5% | [2] 0.6% | [3] -3.95% | [4] 3% | [5] 1.75% | [6] -19.2%

CCCc1c(C)nc2scc(-c3ccccc3)n2c1=O
inactive: [1] 38.7% | [2] 16.5% | [3] 55.1% | [4] 37.4% | [5] 39.4% | [6] 34%

Cc1ccccc1NC(=O)c1ccccc1Cl
inactive: [1] -19.3% | [2] -18.6% | [3] -6.9% | [4] -31.8% | [5] -19.1% | [6] -25.6%

Cc1ccc(-c2cnc3c(n2)c(=O)[nH]c(=O)n3C)cc1
inactive: [1] 29.5% | [2] 19.1% | [3] 20.5% | [4] 13.8% | [5] 17.4% | [6] 35.6%

C/C(=C\c1ccc(F)cc1)C(=O)O
inactive: [1] 20.2% | [2] -0.95% | [3] 0% | [4] 11.2% | [5] 14.9% | [6] 13.8%

O=C(N/N=C\c1ccncc1)Nc1ccc(N=Nc2ccccc2)cc1
inactive: [1] 13.2% | [2] 6.05% | [3] 17.6% | [4] -2.6% | [5] 5.9% | [6] 19.6%

CCC(C#N)(C(=O)OC)/C(C)=C/C(C)C (stereo unspecified)
inactive: [1] 7.95% | [2] -13.2% | [3] -3.45% | [4] -7.25% | [5] -26.9% | [6] -25.1%

Nc1ccc2c(c1)CC1CC(=O)NN=C21 (stereo unspecified)
inactive: [1] 29.5% | [2] 9.95% | [3] 9.4% | [4] 3.35% | [5] -3.15% | [6] -22.2%

Nc1ncnc2c1ncn2C1OC(CSCc2ccc(Cl)cc2)C(O)C1O (stereo unspecified)
inactive: [1] 26.6% | [2] 10.8% | [3] 15.4% | [4] 10.6% | [5] 58.7% | [6] 22.2%

Cc1cc[n+](Cc2ccccc2Cl)c(C)c1
inactive: [1] 19% | [2] 2.25% | [3] 14% | [4] -4.15% | [5] 2.05% | [6] 4.9%

O=C(NC(Cc1c[nH]c2ccccc12)(C(=O)O)C(=O)O)OCc1ccccc1
inactive: [1] 23.1% | [2] 15.1% | [3] 18.7% | [4] 29.1% | [5] 2.1% | [6] 17.8%

O=C1Nc2cccc3cc(NCC(O)CCCl)cc1c23 (stereo unspecified)
inactive: [1] 17.4% | [2] 3.1% | [3] 18.2% | [4] -5.8% | [5] 14.6% | [6] 20.6%

CC(=O)c1ccc(C(C)=O)c(OCc2ccccc2)c1
inactive: [1] -4.45% | [2] -12.4% | [3] -8.25% | [4] -27.9% | [5] -5.95% | [6] -5.05%

NC(=S)N/N=C/c1ccccc1S(=O)(=O)O
inactive: [1] 1.9% | [2] -12.8% | [3] -9.75% | [4] -16.2% | [5] 0.05% | [6] -4.7%

COc1ccc2c(c1)C(=O)C1CCC(=O)N1C2c1ccc2c(c1)OCO2 (stereo unspecified)
inactive: [1] -9.65% | [2] 18.3% | [3] 10.2% | [4] 5.9% | [5] 47.1% | [6] -0.3%

COC(=O)[C@H](Cc1c[nH]c2ccccc12)NP(=O)(O)OCC1C=CC(n2cc(C)c(=O)[nH]c2=O)O1 (stereo partly specified)
inactive: [1] -8.5% | [2] -7.75% | [3] -9.6% | [4] 6.8% | [5] -13.1% | [6] -49.7%

NC(=O)ON=C1CCN(Cc2ccccc2)CC1
inactive: [1] 30.4% | [2] 15.4% | [3] 10.7% | [4] 18.9% | [5] 10.2% | [6] 21.4%
